Most compounds without a hit are left out; they make up all but 13% or so of the library.
Lassa entry inh – Lassa virus entry inhibition | actives 1.2% (n = 300,000) | Lassa virus pseudotype entry inhibition, cell reporter | AID 540256 | Potency, µM (highest dose often 37.9 µM), usual class: inhibitors; calls by dose curve; tested in HEK293 cells; note: nearly all actives have a fitted effect of over 50% in size
CHX counter – counter-screen hit for Shiga toxin inhibitors, cycloheximide | actives 12% (n = 300,000) | max response, % | cell reporter, cycloheximide protein synthesis inhibition counterscreen; in the data active = max response mostly above about 13%, no sharp cut-off; inactive = mostly below about 14%; note: read at 38.3 µM for the half of the compounds with a filed dose
Marburg entry inh – inhibitors of Marburg virus binding or cell entry; Marburg virus pseudotyped entry inhibition, cell reporter; Potency, µM (titrated, usually from 37.8 µM), actives largely listed as inhibitors; actives 1.8% (n = 300,000); calls by dose curve; tested in HEK293 cells
FMDV antiviral – antivirals against foot and mouth disease virus. FMDV antiviral cell-based qHTS. Potency, µM (top dose mostly 57.9 µM), hits mostly inhibitors. actives 1.2% (n = 410,000); calls by dose curve; tested in HEK293T cells; note: read-out not given here; nearly all actives have a fitted effect of over 45% in size
Shiga toxin inh – inhibitors of Shiga toxin in Vero cells. Vero cells, Shiga toxin protein synthesis inhibition reporter. inhibition, % at 38.7 µM. actives 9.2% (n = 290,000). AID 2315; in the data active = inhibition mostly above about 28%, no sharp cut-off; inactive = mostly below about 43%
HCV inh – inhibitors of hepatitis C virus infection | actives 3.4% (n = 340,000) | Potency, µM (doses to about 41.8 µM), hits mostly inhibitors | AID 651820 | Huh7.5.1 HCVcc-Cre infection, luciferase reporter, 44 h; active = well fitted inhibition curve with a large enough effect; inconclusive = small, poorly fitted or top-dose-only effect, or another doubt; inactive = no such curve, though single readings can be large or run the other way
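Compounds are dispensed onto cells plated 4 h earlier at 1,000 per well, with HCVcc-Cre virus (about 0.5 moi) added next. Following 44 h of culture, luminescent signal is measured for 15 sec after 15 min with substrate at room temperature.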
Numbers stand for hits; . = inactive; ? = inconclusive; / = no result given; + = active, no number.

SMILES | Lassa entry inh | CHX counter | Marburg entry inh | FMDV antiviral | Shiga toxin inh | HCV inh
Cn1c(=O)[nH]c(=O)c2c1nc(SCC(=O)O)n2Cc1ccccc1 | / | . | / | . | . | .
COc1ccc(Cc2nc3ccc(C(=O)N(C)CCc4cnn(C)c4)cc3o2)cc1OC | . | . | . | ? | . | ?
CCc1nc2ccccc2c(C(=O)Oc2cccc3cccnc23)c1C | . | . | . | . | . | 2.24µM
Cc1ccsc1/C=N/NC(=O)c1ccc(-n2cccc2)cc1 | . | 33 | ? | . | 66 | .
NS(=O)(=O)c1ccc(C(=O)Nc2ccc(-c3nc4cccnc4s3)cc2)cc1 | / | 48 | / | . | 70 | ?
Cc1oc(-c2ccc(Cl)cc2)nc1CN1CCC(C(=O)N2CCc3ccccc3C2)CC1 | / | . | . | 22µM | . | .
O=Cc1sc(=O)n(Cc2cccc(C(=O)O)c2)c1Cl | . | . | . | . | . | .
C[C@@H]1C(NC(=O)c2ccccc2)CC2CC1C2(C)C (stereo partly specified) | . | . | ? | . | . | .
O=C(CSc1n[nH]c(=O)n1-c1cccnc1)N1CCOCC1 | . | 20 | . | . | . | .
O=C(N/N=C/c1cc(Br)c(O)c(Br)c1)c1cc2c(ccc3ccccc32)o1 | . | . | . | ? | . | .
CN(Cc1ccccc1)C1=CC(=[N+]2CCCC2)CC(C)(C)C1 | ? | . | ? | ? | . | ?
COc1ccc(N2CCN(c3ccc(-c4nc(-c5cccc(C)c5)no4)cc3[N+](=O)[O-])CC2)cc1 | . | / | . | . | / | /
COc1c(Cl)cccc1-c1cn2ccccc2n1 | ? | 35 | ? | . | . | .
Cc1cc(N2CCN(C)CC2)ccc1NC(=O)c1c2c(nc3ccccc13)CCN(Cc1ccccc1)C2 | ? | . | ? | . | . | 2µM
O=C(Nc1nc2c(F)cc(F)cc2s1)c1ccco1 | / | 36.6 | / | . | 38.2 | .
CC(=O)c1ccc(NC(=S)NNC(=O)NC2CCCCC2)cc1 | . | 21 | ? | . | . | .
Clc1ccc(-c2nc3ccc(Cl)cn3c2Cc2ccccc2)cc1 | / | / | / | . | / | /
O=C(Nc1ccncc1)c1cccs1 | . | . | . | . | . | .
CC(=O)Cc1nsc(Nc2ccc(F)cc2)n1 | . | . | . | . | 65 | .
CCn1c(C)nc2cc(C(=O)NNC(=S)Nc3ccc(F)cc3)ccc21 | / | 31 | / | . | 58 | .
CCOC(=O)c1c(C)[nH]c(N=Nc2cccc(OC)c2)c1C | / | 57.9 | ? | . | 154.4 | ?
CCOc1ccc(-c2csc(NC(=O)C3CCCO3)n2)cc1 (stereo unspecified) | . | 41.7 | ? | . | 11.0 | .
Cc1cccc(NC(=O)c2ccc(CNS(=O)(=O)c3ccc4c(c3)C(C)(C)C(=O)N4C)cc2)c1 | ? | / | / | 35.5µM | / | /
Cc1ccc(Cc2c(C3CCCCC3)nc3c(C)cc(Br)cn23)cc1 | / | / | / | . | / | /
CCOC(=O)c1c(C)cc(O)c(C)c1O | / | / | / | . | / | /
SMILES | Lassa entry inh | CHX counter | Marburg entry inh | FMDV antiviral | Shiga toxin inh | HCV inh
CC(C)(C)C(=O)Nc1ccc(-c2nc3ccc(NC(=O)C(C)(C)C)cc3[nH]2)cc1 | . | / | / | . | / | /
Cc1nc2ccc(C(=O)Nc3ccccc3Cl)cc2s1 | / | 50.2 | / | . | 117.9 | .
COCC1CCN(C(=O)c2cc(COc3ccc(OC)cc3Cl)on2)C1 (stereo unspecified) | / | / | / | . | / | /
O=C1[C@@H]2Cc3c([nH]c4ccccc34)C(c3ccccc3)N2C(=O)CN1C1CCN(Cc2ccccc2)CC1 (stereo partly specified) | ? | . | ? | . | . | .
COc1ccc(-c2csc(Nc3ccc(C)cn3)n2)cc1 | . | . | . | . | . | ?
Cc1ccc(C(=O)SC2=NCCS2)cc1 | . | . | . | 35µM | . | .
Cc1noc(C)c1-c1ccc2ncnc(NCc3ccc(Br)cc3)c2c1 | / | . | / | / | . | /
COc1ccc(S(=O)(=O)N2CCC(c3nnnn3-c3ccccc3)CC2)cc1OC | ? | / | . | 25µM | / | /
Cc1ccc(C(=O)NCCCNC(=O)c2ccccc2C)cn1 | . | . | . | . | . | .
CCN(CC)S(=O)(=O)c1ccc(/C=C/C(=O)OCC(=O)Nc2cccc3ccccc23)cc1 | . | . | . | . | . | .
Cc1cccc(-n2ncc3c(Nc4ccc(C)c(Cl)c4)ncnc32)c1 | . | / | / | . | / | /
CC(C)NC(=O)c1cc2cc(Br)ccc2oc1=O | . | 30 | . | . | 86 | .
COc1cc(C(C)=O)ccc1OCC(=O)Nc1ccc(Cl)c(S(=O)(=O)N2CCOCC2)c1 | / | / | / | 20µM | / | 12.6µM
O=C(NC(=S)Nc1ccccc1Cl)C1CC1 | / | 45 | / | . | . | ?
Cc1oc(-c2ccc(Cl)cc2)nc1CN1CCC(C(=O)N2CCN(Cc3ccccc3)CC2)CC1 | / | . | . | . | . | .
COc1ccccc1N(C)S(=O)(=O)c1ccc(C(=O)Nc2cccc(Br)c2)cc1 | ? | / | ? | ? | / | 13µM
COc1ccc(-c2ccc(CN3C(C(C)C)C(=O)N(Cc4cn(Cc5ccco5)nn4)CCS3(=O)=O)cc2)cc1OC (stereo unspecified) | / | / | / | . | / | /
Cc1ccc2c(c1)C1CN(C)CCC1N2C(=S)NC(=O)c1ccc(Cl)cc1Cl (stereo unspecified) | / | . | / | . | . | .
Cc1nn(-c2ccccc2)c(N)c1C(O)(C(F)(F)F)C(F)(F)F | . | . | ? | . | . | .
N#Cc1nc(COc2cccc(Cl)c2)oc1NCc1ccco1 | / | 50 | / | . | . | .
O=C(NC(=S)Nc1cccc([N+](=O)[O-])c1)C1CCCC1 | . | 34 | . | . | 52 | .
CC(C)Oc1ccc(S(=O)(=O)N2CCOCC2)cc1NC(=O)CCCSc1ccccc1 | . | / | ? | . | / | 11.2µM
O=C(c1cnsn1)N1CCC(CO)(Cc2cccc(F)c2)CC1 | . | 54 | ? | . | 67 | .
Cc1[nH]c2ccc(-c3nnc(SCC(=O)c4ccccc4F)o3)cc2c1C | 8.9µM | . | ? | . | . | ?
CCOc1ccc(CN(C)C(=O)c2ccc3ccccc3n2)cc1 | . | . | . | . | . | .
SMILES | Lassa entry inh | CHX counter | Marburg entry inh | FMDV antiviral | Shiga toxin inh | HCV inh
COc1ccccc1N1CCN(CC(=O)Nc2nccs2)CC1 | . | . | . | . | . | .
c1nc(Nc2ccc(N3CCOCC3)cc2)c2ccsc2n1 | . | 50 | . | . | 69 | .
CCOC(=O)c1c(N2CCN(c3ccccc3)CC2)cc(C)nc1C | / | . | / | ? | . | .
CCN(C(=O)COC(=O)Cc1cccc2ccccc12)C1CCS(=O)(=O)C1 (stereo unspecified) | / | / | / | . | / | .
O=C(Nc1nc2ccccc2s1)NC1CCCCC1 | / | 39.8 | / | . | 125.2 | .
O=C(O)c1ccc(NC(=S)NC2CCCCC2)cc1 | . | . | ? | . | . | .
CN(C)S(=O)(=O)c1ccc(N2CCCC2)c(C(=O)Nc2nc3ccccc3s2)c1 | . | . | ? | . | 47 | ?
Nc1nn(-c2ccccc2)c(N)c1N=Nc1ccccc1F | ? | 50 | ? | . | + | ?
O=C(CCC(=O)Nc1cccc2ccccc12)N/N=C/c1ccco1 | . | . | . | . | . | .

Screening results (PubChem BioAssay)
